Compound activity: PubChem, National Center for Advancing Translational Sciences (NCATS)
G9a block = inhibitors of human histone lysine methyltransferase G9a. G9a H3K9 monomethylation, AlphaScreen, 2 h. Potency, µM (series often up to 102 µM), without a hit: top-dose activity, negative = inhibition, hits mostly inhibitors. 350,000 tested, 8.8% active; also: % is scaled to controls: 0 for no effect and ±100 for the full control effect; nearly all actives have a fitted effect of over 75% in size
Target sequence (Q96KQ7 913-1193 limits assumed): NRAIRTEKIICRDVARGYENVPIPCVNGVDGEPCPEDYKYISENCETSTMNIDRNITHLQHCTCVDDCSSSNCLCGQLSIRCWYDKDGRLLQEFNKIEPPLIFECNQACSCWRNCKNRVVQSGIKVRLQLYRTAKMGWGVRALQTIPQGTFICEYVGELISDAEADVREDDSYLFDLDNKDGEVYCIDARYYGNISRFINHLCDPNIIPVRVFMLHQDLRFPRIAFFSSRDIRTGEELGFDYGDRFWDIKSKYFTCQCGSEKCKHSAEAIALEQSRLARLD
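AlphaScreen read-out: biotin-H3K9 peptide (500 nM) methylation by 20 nM enzyme with 20 uM SAM, 2 h at room temperature after 15 min compound preincubation; anti-monomethyl H3K9 antibody plus donor/acceptor beads, 10 min dark.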
12-LOX inh = ALOX12 (human) lipoxygenase inhibition | P18054 | purified 12hLO, xylenol orange hydroperoxide absorbance | Potency, µM (series often up to 108 µM), for inactives: top-dose activity change, negative = inhibition, hits mostly inhibitors | 580,000 tested, 1.1% active; also: % is scaled to controls: 0 for no effect and ±100 for the full control effect
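Purified human 12hLO at 150 nM in 25 mM Hepes, 0.01% Triton X-100, pH 7.0, preincubated 15 min at room temperature with compound. Reaction started with 40 uM arachidonic acid, 30 min at room temperature. Hydroperoxide measured by Fe-xylenol orange, 573/405 nm absorbance ratio.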
JMJD2A Tudor = inhibitors of human JMJD2A Tudor domain. AID 504339. 390,000 tested, 4.4% active. Potency, µM (top dose mostly 114 µM), for the others: at the top dose activity change, negative = inhibition, hits mostly inhibitors. O75164. AlphaScreen JMJD2A-Tudor / H3K4me3 peptide binding; also: % is scaled to controls: 0 for no effect and ±100 for the full control effect; nearly all actives have a fitted effect of over 50% in size
PLK1 PBD block = blocks phosphopeptide binding to human PLK1 polo-box domain; Plk1 PBD binding of FITC phosphopeptide, fluorescence polarization; 360,000 tested, 2.8% active; Potency, µM, inactives show max response, negative = inhibition, usual class: inhibitors; P53350; also: series mostly up to about 57 µM; % is scaled to controls: 0 for no effect and ±100 for the full control effect; nearly all actives have a fitted effect of over 65% in size
BAZ2B inh = blocks human BAZ2B; AlphaScreen BAZ2B-H3K14Ac peptide displacement; Potency, µM (doses to about 114 µM), without a hit: at the top dose activity change, negative = inhibition, most hits filed as inhibitors; 360,000 tested, 4.4% active; AID 504333; also: % is scaled to controls: 0 for no effect and ±100 for the full control effect; nearly all actives have a fitted effect of over 60% in size
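In this displacement format the biotinylated H3(5-23) peptide acetylated at Lys14 serves as ligand at 50 nM, with BAZ2B at 50 nM in PBS pH 7.4 containing 0.01% Tween-20. Donor and acceptor beads are 10 ug/mL final.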
HP1b chromo inh = inhibitors of HP1-beta chromodomain binding to methylated histone tails; P83916; AlphaScreen HP1-beta / biotin-H3K9me3 peptide binding; Potency, µM (top dose mostly 114 µM), without a hit: top-dose activity change, negative = inhibition, most hits filed as inhibitors; 390,000 tested, 0.56% active; AID 540317; also: nearly all actives have a fitted effect of over 70% in size
Target sequence (P83916 whole entry, looked up): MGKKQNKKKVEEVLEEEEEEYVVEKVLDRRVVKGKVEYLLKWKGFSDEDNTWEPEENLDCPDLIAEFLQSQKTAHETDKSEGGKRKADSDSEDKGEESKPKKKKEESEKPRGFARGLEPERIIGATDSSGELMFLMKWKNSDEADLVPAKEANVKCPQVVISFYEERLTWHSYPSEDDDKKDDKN
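HP1-beta protein (50 nM final) preincubated 30 min at room temperature with biotinylated H3(1-18)K9me3 peptide (50 nM) in PBS pH 7.4, 0.01% Tween-20, then compound added for 30 min. AlphaScreen streptavidin donor/nickel chelate acceptor beads (10 ug/mL final), 30 min dark, luminescence read.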
The depositor's hits bear a star; [ ] = dose if it differs, or a comment. A selection: hits, their analogues and other compounds. The true share with any hit is near 9%. Calls follow the shape of the dose curve; as a rule, active = well fitted curve in the direction sought with a large enough effect; inconclusive = small, poorly fitted or top-dose-only effect, or another doubt; inactive = no such curve, though single readings can be large; an effect the other way counts as inactive or inconclusive. Potency is read from the fitted curve at half-maximal effect.

What do the screens show for `N=C(N)SCc1ncccc1O`?
G9a block: 18µM*; 12-LOX inh: -14%; JMJD2A Tudor: inconclusive; PLK1 PBD block: -26%; BAZ2B inh: inconclusive; HP1b chromo inh: -2%

What do the screens show for `Cc1cc(C)c(S(=O)(=O)N2CCCC2=O)c(C)c1`?
12-LOX inh: -3%; JMJD2A Tudor: 14%; PLK1 PBD block: -3%; BAZ2B inh: -4%; HP1b chromo inh: 38%

How did CN1CCc2c(sc3nc(SCC(=O)NCc4ccco4)n(-c4ccccc4)c(=O)c23)C1 do in these assays?
G9a block: 45µM*; 12-LOX inh: 78%; JMJD2A Tudor: -14%; PLK1 PBD block: 3%; BAZ2B inh: inconclusive; HP1b chromo inh: 40%

How did COc1ccccc1C(C)Nc1ccc(S(=O)(=O)N2CCN(C)CC2)cc1[N+](=O)[O-] (stereo not given) do in these assays?
G9a block: inconclusive; 12-LOX inh: -23%; JMJD2A Tudor: 35µM*; PLK1 PBD block: 1%; BAZ2B inh: 40µM*; HP1b chromo inh: inconclusive

How did Cc1ccc2[nH]c(C(=O)N/N=C/c3ccccc3C(=O)O)c(-c3ccccc3)c2c1 do in these assays?
G9a block: 23%; 12-LOX inh: 37%; JMJD2A Tudor: -23%; PLK1 PBD block: -12%; BAZ2B inh: inconclusive; HP1b chromo inh: 16%

Results for Cc1ccc(C(=O)N2CCc3[nH]nc(C(=O)N(C)C)c3C2)cc1C ?
12-LOX inh: 56%

What do the screens show for `O=C1NN(c2cccc(Br)c2)C(=O)/C1=C/c1cccs1`?
G9a block: inconclusive; 12-LOX inh: 3%; JMJD2A Tudor: inconclusive; PLK1 PBD block: 19µM*; BAZ2B inh: inconclusive; HP1b chromo inh: 7%

Results for O=C(COC(=O)/C=C/c1ccc(F)cc1)NC(=O)NCc1ccccc1 ?
12-LOX inh: -2%; PLK1 PBD block: 2%

How did COc1ccc(S(=O)(=O)NC(=O)C2(C)CCN2C(=O)Cc2ccc(-c3ccccc3)cc2)cc1 (stereo not given) do in these assays?
12-LOX inh: -22%; PLK1 PBD block: -2%

What do the screens show for `CC(CCc1ccc(O)cc1)NCc1ccc(Br)cc1` (stereo not given)?
12-LOX inh: 13µM*; JMJD2A Tudor: -6%; PLK1 PBD block: -1%; BAZ2B inh: 7%; HP1b chromo inh: 33%

How did Cc1ccc(N2C(SCC(=O)O)=NC(=Nc3cccc(C)c3)C23CCCC3)cc1 do in these assays?
G9a block: -46%; 12-LOX inh: -10%; JMJD2A Tudor: 10µM*; PLK1 PBD block: -1%; BAZ2B inh: 20µM*; HP1b chromo inh: 14µM*

What do the screens show for `Cn1cccc1-c1cc(C(=O)N/N=C/c2cccc(O)c2)[nH]n1`?
G9a block: 45µM*; 12-LOX inh: 0%; JMJD2A Tudor: inconclusive; PLK1 PBD block: -24%; BAZ2B inh: 45µM*; HP1b chromo inh: inconclusive

Results for COc1ccc(CC(=O)Nc2c(C(=O)N3CCN(c4ccccc4OC)CC3)oc3ccccc23)cc1OC ?
G9a block: 35µM*; 12-LOX inh: 14%; JMJD2A Tudor: inconclusive; PLK1 PBD block: 2%; BAZ2B inh: inconclusive; HP1b chromo inh: 9%

Results for CCOC(=O)c1cc2nc(-c3ccccc3)cc(C)n2n1 ?
G9a block: 45µM*; 12-LOX inh: 0%; JMJD2A Tudor: 17%; PLK1 PBD block: -13%; BAZ2B inh: 8%; HP1b chromo inh: 57%

Results for Cc1csc2nc(COC(=O)c3ccccc3NC(=O)c3ccc(F)cc3)cc(=O)n12 ?
G9a block: 6%[59 µM]; 12-LOX inh: inconclusive; JMJD2A Tudor: -5%; BAZ2B inh: -4%; HP1b chromo inh: 18%

What do the screens show for `CCOc1ccc(/C(O)=C2/C(=O)C(=O)N(c3ccccn3)C2c2ccc(C)cc2)c(C)c1` (stereo not given)?
G9a block: 50µM*; 12-LOX inh: inconclusive; JMJD2A Tudor: 35µM*; PLK1 PBD block: -12%; BAZ2B inh: 1%; HP1b chromo inh: inconclusive

Results for COc1cccc(-c2nn(-c3ccccc3)cc2C(=O)NCC(=O)O)c1 ?
G9a block: 50µM*; 12-LOX inh: inconclusive; JMJD2A Tudor: -7%; PLK1 PBD block: -7%; BAZ2B inh: 10%; HP1b chromo inh: 38%

What do the screens show for `O=[N+]([O-])c1ccc(/C=N/N/C(=N/c2ccccn2)c2ccccn2)cc1`?
G9a block: 10%[12.7 µM]; 12-LOX inh: 6%[57.4 µM]; JMJD2A Tudor: -29%; PLK1 PBD block: -4%; BAZ2B inh: -3%; HP1b chromo inh: 23%

Results for CC(C)(C)N/N=C1\CC(c2ccccc2)Oc2ccccc21 (stereo not given) ?
G9a block: inconclusive; 12-LOX inh: -4%; JMJD2A Tudor: -9%; PLK1 PBD block: 30µM*; BAZ2B inh: 12%; HP1b chromo inh: 23%

Results for CCc1ccc(NC(=O)c2ccc(Cn3nc(N4CCN(c5ccccc5)CC4)ccc3=O)o2)cc1 ?
G9a block: inconclusive; 12-LOX inh: inconclusive; JMJD2A Tudor: inconclusive; BAZ2B inh: 50µM*; HP1b chromo inh: 2%

Results for COc1ccc(OC)c(NC(=O)COC(=O)c2ccc(S(=O)(=O)N3CCCCC3)cc2)c1 ?
12-LOX inh: 1%; PLK1 PBD block: 1%

Results for C=CCn1c(=O)c2ccccc2n2c(SCC(=O)c3ccccc3)nnc12 ?
G9a block: 22µM*; 12-LOX inh: 0%; JMJD2A Tudor: -11%[11.4 µM]; PLK1 PBD block: 24µM*; BAZ2B inh: 1%; HP1b chromo inh: -19%

How did CCCOC(=O)COc1ccc2c(=O)c(Oc3ccc(CC)cc3)coc2c1 do in these assays?
12-LOX inh: -17%

How did Oc1cc(-n2cccn2)c(O)cc1-n1cccn1 do in these assays?
G9a block: 0.71µM*; 12-LOX inh: inconclusive; JMJD2A Tudor: 0.79µM*; PLK1 PBD block: inconclusive; BAZ2B inh: 32µM*; HP1b chromo inh: 2.8µM*

Results for COc1ccc(/C=N/NC(=O)c2ccccc2O)cc1CN1CCOCC1 ?
G9a block: 49%[12.7 µM]; 12-LOX inh: 3%; JMJD2A Tudor: -13%; PLK1 PBD block: -14%; BAZ2B inh: 0%; HP1b chromo inh: 16%[57 µM]

How did N#Cc1nc(COc2ccccc2Cl)oc1N1CCCCCC1 do in these assays?
G9a block: -5%[59 µM]; 12-LOX inh: 11%[57.4 µM]; JMJD2A Tudor: -21%; PLK1 PBD block: -4%; BAZ2B inh: inconclusive; HP1b chromo inh: inconclusive

How did COc1cc2c(cc1N)-c1ccc(N)cc1C2 do in these assays?
12-LOX inh: inconclusive; JMJD2A Tudor: 14µM*; PLK1 PBD block: 3%; HP1b chromo inh: inconclusive

Results for COc1cc(/C=C2\C(=N)N3N=C(C)SC3=NC2=O)cc(OC)c1OCCOc1ccccc1C ?
G9a block: 12%[0.501 µM]; 12-LOX inh: 14%; JMJD2A Tudor: -27%; PLK1 PBD block: inconclusive; BAZ2B inh: -9%; HP1b chromo inh: -7%
